Screens deposited in PubChem BioAssay by Broad Institute.
Casp6 inh: human caspase-6 inhibitors, primary screen, biochemical, VEID-R110 fluorescence, single point, set 2; P55212; purified caspase-6, Z-VEID-R110 cleavage fluorescence; inhibition, % at 12.5 µM; 350,000 compounds, 0.53% hits; AID 686996, 2013;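 active = mean inhibition across replicates at least about 35%, with every replicate also reaching that limit, limit read from the data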;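 note: 0% = median of neutral control wells and 100% = no fluorescence left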
Target sequence (P55212 24-179 limits assumed): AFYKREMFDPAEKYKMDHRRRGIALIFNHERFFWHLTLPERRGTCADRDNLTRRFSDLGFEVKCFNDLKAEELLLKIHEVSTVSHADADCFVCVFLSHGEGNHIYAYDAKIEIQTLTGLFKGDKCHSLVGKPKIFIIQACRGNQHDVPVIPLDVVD
Target sequence (P55212 194-293 limits assumed): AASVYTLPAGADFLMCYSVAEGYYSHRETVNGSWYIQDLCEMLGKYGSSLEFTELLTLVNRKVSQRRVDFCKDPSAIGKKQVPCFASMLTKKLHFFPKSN
PfHsp90 set2: growth inhibition of PfHsp90-expressing yeast, primary screen, antimalarial PfHsp90 inhibitor project, S. cerevisiae, BacTiter-Glo luminescence, single point, set 2; inhibition, % at 9.4 µM; BacTiter-Glo ATP, 48 h; yeast lacking PDR1 and PDR3 efflux regulators; 310,000 compounds, 0.32% hits; AID 504621, 2011;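 active = every replicate shows inhibition above about 80%, whatever the replicate mean, limit read from the data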;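 note: 0% = DMSO neutral controls and 100% = 20 µM radicicol positive controls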
ARNT-TACC3 inh: disruptors of ARNT/TACC3 protein interaction, primary screen, biochemical, AlphaScreen, single concentration; Transforming acidic coiled-coil-containing protein 3 (Homo sapiens), Q9Y6A5; AlphaScreen His-ARNT PAS-B/GST-TACC3 binding, luminescence; TACC3 fragment carries E629A point mutation; inhibition, % at 9.99 µM; 390,000 compounds, 0.66% hits; AID 623870, 2012;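 active = mean inhibition of replicates at least 50% and at least half of replicates each reaching 50%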;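 note: 0% = complete ARNT plus TACC3 wells and 100% = ARNT alone without TACC3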
NSD2 HMT inh: NSD2 histone methyltransferase inhibitors, primary screen, biochemical, AlphaScreen, single concentration, set 2; Histone-lysine N-methyltransferase NSD2 (Homo sapiens), O96028; NSD2 peptide methylation, 120 min; inhibition, % at 12.5 µM; 310,000 compounds, 0.54% hits; in the data active = inhibition above about 50%
SIRT5 inh: SIRT5 desuccinylase inhibitors, primary screen, biochemical, fluorescence imaging, single point, set 5; Purified SirT5, succinyl-peptide AMC, trypsin-coupled fluorescence; inhibition, % at 15 µM; 330,000 compounds, 1.1% hits; in the data active = inhibition above about 15%
Target sequence (Q9NXA8 whole entry, looked up): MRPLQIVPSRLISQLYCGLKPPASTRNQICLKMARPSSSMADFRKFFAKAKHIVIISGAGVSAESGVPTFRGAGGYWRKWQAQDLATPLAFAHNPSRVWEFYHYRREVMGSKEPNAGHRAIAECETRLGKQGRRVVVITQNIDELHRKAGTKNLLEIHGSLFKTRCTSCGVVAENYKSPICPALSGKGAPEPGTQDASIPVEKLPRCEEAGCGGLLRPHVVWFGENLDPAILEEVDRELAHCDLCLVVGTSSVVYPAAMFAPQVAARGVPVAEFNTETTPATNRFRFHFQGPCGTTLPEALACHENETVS
Alpha artifact: AlphaScreen signal interference with preloaded methylated product, dose response, artefact control for NSD2 inhibitor project, biochemical, cherry-picked samples; AID 1053174, 2014; shares compounds with NSD2 HMT inh; 1,500 compounds, 9.4% hits; AlphaScreen artifact counterscreen, preloaded methylated H4 peptide; AC35, µM (series often up to 10 µM), inactives show top-dose activity change, negative = signal loss; call rule not given here
The depositor's hits bear a star; nt = no result shown. This is a sample that favours compounds with a hit; in the whole collection about 2.1% have one here.

SMILES	Casp6 inh	PfHsp90 set2	ARNT-TACC3 inh	NSD2 HMT inh	SIRT5 inh	Alpha artifact
C[C@H](CO)N1C[C@H](C)[C@@H](CN(C)S(=O)(=O)c2cccs2)OCCCC[C@H](C)Oc2ccc(NC(=O)CCC(F)(F)F)cc2C1=O	7.8	nt	-21.6	nt	5.3	nt
O=C(C1CC1)N1CC[C@H]2[C@H](CO)Nc3ccc(-c4cccc(F)c4)cc3[C@H]21	0.7	nt	10.5	nt	-3.4	nt
COc1ccc(CNC(=O)CCNC(=O)c2ccc(C(C)(C)C)cc2)cc1OC	-0.9	-7.6	4.2	-1.8	1.4	nt
Cc1cc2c(OCC(O)CNC3CCCCC3)cccc2[nH]1 (stereo unspecified)	-17.0	4.9	7.5	54.0*	-6.0	-1.9%
COc1ccc(-c2ncncc2-c2ccccc2)c(O)c1	5.6	-10.0	1.2	67.7*	-3.5	-2.3%
CCN1/C(=C/C(C)=C/c2sc3ccccc3[n+]2CC)Sc2ccccc21	15.5	71.6	37.5	112.4*	7.1	5.45µM*
O=C(O)Cc1sc(NC2CCCCC2)nc1-c1ccc(Cl)cc1	-1.4	5.1	-2.5	99.0*	-2.9	-4.5%
COc1cc(N(C)C)ccc1C=c1c2ccccc2n2c1cc(-c1ccccc1)[n+]2C	61.3*	104.1*	40.8*	85.2*	3.6	1.48µM*
O=C1C(Cl)=C(N2CCC(C(=O)O)CC2)C(=O)c2ccccc21	nt	8.1	25.7	101.9*	nt	1.7%
C[C@H](CO)N1C[C@H](C)[C@H](CN(C)C)Oc2cc(C#CCC3CCCC3)ccc2S1(=O)=O	2.0	nt	0.9	nt	-4.2	nt
N#Cc1c(SCC(=O)Nc2nncs2)sc2c(O)cc(=O)[nH]c12	84.5*	-3.6	nt	111.0*	43.2*	-9.9%
O=C1CCN2C=Nc3cccc4ccc1c2c34	nt	-5.3	5.6	114.7*	nt	2.7%
CCC(=O)N1[C@@H]2c3cccc(=O)n3C[C@H]1[C@H](CO)[C@H]2C(=O)NC1Cc2ccccc2C1	2.0	nt	nt	nt	-4.8	nt
COc1cccc(/C=C2\C(=O)N(c3cccc(C)c3)C(=O)c3ccccc32)c1	-2.4	-58.4	-8.3	0.5	-0.1	nt
CC1CC(C)CN(C(=O)c2ccc3c(c2NCCO)C(=O)c2ccccc2C3=O)C1 (stereo unspecified)	nt	-10.3	30.7	81.4*	nt	8.08µM*
Cc1[nH][nH]c(=O)c1C(c1c(C)[nH][nH]c1=O)c1cn(C)c2ccccc12	34.7	-27.3	36.1	51.4*	2.4	-3.1%
Cc1ccc(NC(=O)CSc2nnc(-c3ccco3)o2)cc1	-1.2	nt	3.3	-2.5	-1.8	nt
COc1cccc(/C=N/NC(=O)C(c2ccncc2)N2CCOCC2)c1 (stereo unspecified)	-4.6	nt	nt	0.7	1.6	nt
S=c1[nH]nc(-c2cc(-c3ccccc3)n[nH]2)n1/N=C/c1c(Cl)cccc1Cl	-0.6	-27.1	-4.5	0.3	0.4	nt
COc1ccc(C)cc1S(=O)(=O)Nc1ccccc1C	nt	11.1	-9.4	69.2*	nt	1.1%
CCN(CC)Cc1c(O)c(Cl)cc2c(C)cc(=O)oc12	23.5	2.8	1.7	112.2*	nt	-5.2%
C/C=C/c1cnc2c(c1)C(=O)N([C@@H](C)CO)C[C@H](C)[C@H](CN(C)Cc1cccc(C(=O)O)c1)O2	2.3	nt	0.4	nt	-11.0	nt
Cc1noc(C)c1S(=O)(=O)Nc1ccc2c(c1)C(=O)N([C@H](C)CO)C[C@H](C)[C@@H](CN(C)Cc1ccc3c(c1)OCO3)OCCCC[C@H](C)O2	-3.9	nt	5.5	nt	8.1	nt
C[C@H](CO)N1C[C@H](C)[C@H](CN(C)Cc2ccc(Cl)c(Cl)c2)Oc2ccc(NS(C)(=O)=O)cc2C1=O	-2.6	nt	5.6	nt	0.7	nt
C[C@H]1CN([C@@H](C)CO)S(=O)(=O)c2ccc(-c3cccnc3)cc2O[C@H]1CN(C)C(=O)C1CCC1	2.0	nt	-9.8	nt	0.3	nt
SMILES	Casp6 inh	PfHsp90 set2	ARNT-TACC3 inh	NSD2 HMT inh	SIRT5 inh	Alpha artifact
C[C@@H]1CN([C@@H](C)CO)C(=O)c2cc(NC(=O)CCC(F)(F)F)ccc2O[C@H]1CN(C)Cc1ccccc1	-0.1	nt	-10.1	nt	-0.2	nt
CNC(=O)C[C@@H]1CC[C@H]2[C@@H](COc3ccc(NC(=O)Nc4ccc(F)cc4)cc3C(=O)N2C)O1	0.2	nt	0.4	nt	-3.4	nt
COc1ccc(NC(=O)c2ccc(F)c(F)c2)c2ccccc12	-0.7	10.9	-0.9	53.6*	-3.9	-0.3%
Cc1ccc(S(=O)(=O)Nc2ccc3c(c2)C(=O)N([C@@H](C)CO)C[C@H](C)[C@@H](CN(C)S(=O)(=O)c2ccc(Cl)cc2)OCCCC[C@H](C)O3)cc1	nt	nt	-1.5	nt	nt	nt
Cc1ccc(S(=O)(=O)Nc2ccc3c(c2)C(=O)N([C@@H](C)CO)C[C@@H](C)[C@H](CN(C)CC2CCCCC2)OCCCC[C@H](C)O3)cc1	1.7	nt	1.2	nt	-0.6	nt
Cc1ccccc1C(=O)NCCNC(=O)c1ccccn1	-0.6	-14.5	-1.2	6.1	3.4	nt
CCOC(=O)C(Oc1ccc2c(-c3ccc(OC)cc3)cc(=O)oc2c1C)c1ccccc1 (stereo unspecified)	nt	nt	nt	53.2*	nt	-3.0%
O=C1Nc2c(Cl)cccc2C1=O	36.8*	nt	nt	125.8*	nt	4.5%
CCCC#Cc1cnc2c(c1)C(=O)N([C@H](C)CO)C[C@H](C)[C@H](CN(C)C(=O)Nc1ccccc1F)O2	3.7	nt	-2.7	nt	1.1	nt
O=C(NC1CCCc2ccccc21)c1ccccc1OC(F)F (stereo unspecified)	1.1	-21.9	-0.2	94.9*	-0.9	-0.8%
COc1cc(N)c(C(=O)c2nccc3cc(OC)c(OC)cc23)cc1OC	11.2	2.7	6.3	72.0*	-2.8	-2.5%
COC1=CC(=O)c2c(ccc3ncnc(N)c23)C1=O	99.8*	-31.8	30.8*	121.6*	3.4	3.3%
CC1(C)CC[C@]2(C(=O)O[C@@H]3OC(CO)[C@@H](O)[C@H](O)[C@H]3O)CC[C@]3(C)C(=CCC4[C@@]5(C)CC[C@H](O[C@@H]6OC(C(=O)O)[C@@H](O)[C@H](O)[C@H]6O)C(C)(C)C5CC[C@]43C)[C@@H]2C1 (stereo partly specified)	3.1	11.6	-7.7	nt	-1.1	nt
COc1ccc(-c2ccc(C3[C@@H]4CN(C(=O)Nc5ccccc5F)C[C@H]3N4)cc2)cc1 (stereo partly specified)	-1.1	nt	nt	nt	1.9	nt
COc1ccccc1NC(=O)N1C[C@H]2[C@@H](c3ccccc31)[C@H](CO)N2Cc1ccccc1F	2.7	nt	7.6	nt	-1.5	nt
Cc1cccc(NC(=S)N2CCN(c3ccccc3F)CC2)c1C	2.0	5.4	-4.7	57.0*	0.5	-4.7%
C=CCC1C=C(Cc2ccccc2)CC(CC=C)N1 (stereo unspecified)	2.6	-1.1	3.9	54.1*	-4.3	-4.4%
CC(=O)Nc1ccc(NCc2ccc(C)s2)cc1	5.5	-21.9	2.2	55.8*	-7.0	-3.4%
